Results: PubChem BioAssay (NCI)
This is part of a sample that, as a whole, favours compounds with a hit. Of some 83,000 tested, about 20% had one in any assay.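 Values shown are percent growth following 48 h exposure of cells in 96-well plates to a single concentration of compound; below 10 was considered active.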 Values without a mark were called inactive. Calls of active or inactive are those of the source.

Each compound was assayed on UO-31 renal (assay: NCI-60 one-dose screen, 48 h (100 = growth as untreated, 0 = no growth, -100 = all killed)). Details: 10 µM unless noted.

SMILES	growth
CCNC(=O)N1CCc2cc(OC)c(OCCc3ccc(OC)nc3)cc2C1c1ccc(OC)cc1C (centres undefined)	40.3%
C=CCn1c(-c2nc3ccc(C(=C(C#N)C#N)c4ccccc4)cc3[nH]2)cc2cc(Br)ccc21	51.9%
Cc1ccc(S(=O)(=O)NCCNc2nc(Nc3ccc(N4CCN(C)CC4)cc3)nc3ccsc23)cc1	92.4%
COc1cc2nc(Cl)nc(Nc3cccc(C4=Nc5c(N)nc(N)nc5NC(c5ccc(Cl)cc5)C4)c3)c2cc1OC (centres undefined)	89.9%

These compounds were tested on TK-10 renal in the same assay as above. Details: 10 µM unless noted.

SMILES	growth
COc1ccc2[nH]cc(-c3csc4nc(-c5ccccc5)cn34)c2c1	75.6%
COc1cc(Cn2cc3c(c2)-c2onc(CN4CCCC4)c2CC3)cc(OC)c1OC	111%
COC(=O)/C=C/c1c(C2(C)NC(=O)c3ccccc3N2)c(=O)oc2ccc(Cl)cc12 (centres undefined)	108%
Cc1ccc2c(c1)Oc1nc(N)c(C#N)c(N)c1C2Sc1ccc(F)cc1 (centres undefined)	-98.8% (active)
COc1ccc(Cn2cc3c(c2-c2cc(OC)c(OC)c(OC)c2)CCc2c(CN4CCCC4)noc2-3)cc1	69.6%
COc1ccc(Cn2cc3c(c2-c2cc(OC)c(OC)c(OC)c2)CCc2c(CN4CCOCC4)noc2-3)cc1	90.1%
CCNC(=O)N1CCc2cc(OC)c(OCCc3ccc(OC)cc3)cc2C1c1ccc([N+](=O)[O-])cc1C (centres undefined)	54.8%
COc1ccc([C@@H]2[C@@H](O)C(=O)N2c2cc(OC)c(OC)c(OC)c2)cc1F	86.3%
Cc1ccc(-c2nnc(SCc3ccc(O)c4ncccc34)n2-c2ccccc2)cc1	7.85% (active)
COc1cc2oc(-c3cccc(C(=O)N[C@@H](CC(C)C)C(=O)OC(C)(C)C)c3)cc(=O)c2c(OC)c1OC	95%
Cc1ccc(S(=O)(=O)N(CC[C@@H]2C[C@H]2c2cc3ccccc3o2)S(=O)(=O)c2ccc(C)cc2)cc1	98.6%
Brc1ccccc1/C=N/Nc1nc(N/N=C/c2ccccc2Br)nc(N2CCOCC2)n1	99.4%
CC1=NC2=NC(=O)/C(=C3/N=C(C)C=C(c4ccccc4)N3N)NN2C(c2ccccc2)=C1	168%
CN(C)CCN(C)c1ccc2ncc(C#Cc3cncc(C(=O)Nc4ccc(CN5CCN(C)CC5)c(C(F)(F)F)c4)c3)n2n1	134%
NC(N)=Nc1ccc(Oc2cccc(Nc3ccc(Br)c(C(F)(F)F)c3)c2)cn1	7.85% (active)
COc1cc(Cn2cc3c(c2)-c2onc(CN4CCOCC4)c2CC3)cc(OC)c1OC	107%
Cc1cc(-c2ccc(Cl)cc2)n(Cc2nnc(SCC(=O)Nc3ccc(S(N)(=O)=O)cc3)n2-c2ccc([N+](=O)[O-])cc2)n1	105%
COc1ccc(C(=O)CSc2nc3c(c(Nc4ccc(S(N)(=O)=O)cc4)n2)CCCC3)cc1	120%
CCn1c(SCC(=O)Nc2cccc(C(=O)/C=C/c3cc(OC)c(OC)c(OC)c3)c2)nc2ccccc2c1=O	132%
Nc1ncc(-c2ccc(NS(=O)(=O)c3ccc(Cl)c(Cl)c3)cc2)[nH]1	80%
Cc1nn(-c2ccccc2)c2ncnc(N/N=C/c3ccccc3O)c12	40.6%
COc1cc(-c2nnc(SCc3ccc(O)c4ncccc34)n2-c2ccccc2)cc(OC)c1OC	15.2%
Oc1ccc(CSc2nnc(-c3ccc(Cl)cc3)n2-c2ccccc2)c2cccnc12	28.2%
CCc1ccc(SC2c3ccc(N(CC)CC)cc3Oc3nc(N)c(C#N)c(N)c32)cc1 (centres undefined)	-18% (active)
CS(=O)(=O)Nc1cc(-c2ccc3ncc(C#N)c(NCc4ccccc4O)c3c2)cnc1Cl	-6.17% (active)
NS(=O)(=O)c1ccc(Nc2cc(-c3ccccc3)nc(SCC(=O)c3ccccc3)n2)cc1	129%
c1ccc(C(c2nc3ncncc3[nH]2)N2CSc3nc4ccccc4n3C2)cc1 (centres undefined)	115%
COCCNc1ccc2ncc(C#Cc3cncc(C(=O)Nc4ccc(CN5CCN(C)CC5)c(C(F)(F)F)c4)c3)n2n1	-43.3% (active)
O=c1c2ccccc2nc(COc2ccccc2)n1NS(=O)(=O)c1ccc(Cl)cc1	153%
NC(N)=Nc1ccc(Oc2cccc(Nc3ccc(Cl)c(C(F)(F)F)c3)c2)cn1	23.2%
